Source: PubChem BioAssay AID463195 (Sanford-Burnham Center for Chemical Genomics, 2010)
In all, about 330,000 compounds went through this assay and about 4,600 (1.4%) were called active.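 Rule for the calls: active = inhibition of 40% or more at the single tested concentration; inactive = the rest.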 The entries come from a sample that favours actives as a whole.

Experiment: growth inhibitors of isogenic TIM10 control yeast, primary screen, counter-screen for tim10-1 yeast inhibitor project, luminescence, uHTS (AID 463195);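 note: wild-type TIM10 isogenic control strain grown at permissive 25 °C; 0% = DMSO yeast wells and 100% = minimal medium wells without yeast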
Conditions: S. cerevisiae TIM10 strain growth, BacTiter-Glo luminescence, 24 h; at 10 µM; stronger effect = higher value

Structure (SMILES)	inhibition
CCN(CC)CCN(C(=O)c1ccc(N2C(=O)CCC2=O)cc1)c1nc2cc3c(cc2s1)OCO3	-10.9% (inactive)
COC(=O)C(C)NC(=O)COc1ccc2ccccc2c1 (stereo not given)	4.55% (inactive)
Cc1ccc(CNC(=O)c2cccc3c2C(=O)c2ccc(N4CCC(C)CC4)cc2S3(=O)=O)cc1	4.75% (inactive)
CC(=O)c1ccc(NC(=S)N(Cc2ccccc2)C(C)C2CC2)cc1 (stereo not given)	12.5% (inactive)
COC(=O)c1c(NC(=O)C2CC(C)=C(C)CC2C(=O)O)sc2c1CCCCC2 (stereo not given)	20.6% (inactive)
CC1(C)NC(=O)N(CCCCSc2ccc(Cl)cc2)C1=O	-13.6% (inactive)
Cc1ccc(Nc2cc(=O)n(C3CCCCC3)c(=O)[nH]2)cc1C	4.8% (inactive)
COC(C[C@@H]1O[C@@H]1C(=O)[C@@H](C)OCc1ccccc1)OC	3.69% (inactive)
FC(F)(F)c1cnc(Oc2ccccc2-c2nnc(-c3ccc(Cl)cc3)o2)c(Cl)c1	92.4% (active)
CCCc1[nH]nc2c1C(c1ccc(Br)s1)C(C#N)=C(N)O2 (stereo not given)	66.7% (active)
Cc1[nH]c2ccccc2c1C(=O)CSCC(=O)O	13.1% (inactive)
Cc1ccc(/C=C/C(=O)OCC(=O)NCc2ccc(Cl)cc2)o1	-3.46% (inactive)
O=C(CNC(=O)c1cccs1)N/N=C/c1cccc(Br)c1	18.4% (inactive)
Cc1onc(C(=O)Nc2ccc3c(c2)OCO3)c1[N+](=O)[O-]	-7.9% (inactive)
COc1ccc2c(c1)O/C(=C\c1ccccc1O)C2=O	23.8% (inactive)
COc1ccc(C(=O)COC(=O)c2ccc3ccccc3n2)cc1	37.3% (inactive)
Cc1ccc(-c2noc(CCC(=O)Nc3ccccc3N3CCN(C)CC3)n2)cc1	10.4% (inactive)
COc1cccc(CNC(=O)CCC2CCCN(C(=O)c3ccoc3C)C2)c1 (stereo not given)	10.1% (inactive)
O=S(=O)(c1ccccc1)N(Cc1cccc(F)c1)c1ccccc1	3.1% (inactive)
COc1ccc(Nc2cc(C)nc(-n3nc(C)cc3C)n2)cc1	42.6% (active)
CCN(CC(=O)Nc1ccc(OC)cc1)C(=O)CSCc1ccc(C)cc1	-9.01% (inactive)
COc1cccc(NC(=O)CN(C)C(=O)/C=C/c2cn(-c3ccccc3)nc2-c2cccs2)c1	-5.41% (inactive)
FC(F)(F)c1cccc(NC(=S)Nc2cccc(Cl)c2)c1	50.8% (active)
Cc1cccc(C)c1NC(=O)CCCSc1nnc(-c2ccco2)n1-c1ccccc1	7.48% (inactive)

Structure (SMILES)	inhibition
CC(C)CCn1c(=O)c2c(nc3n2CCCN3Cc2ccccc2)n(C)c1=O	11.2% (inactive)
C[C@H](NC(=O)c1[nH]cnc1C(=O)Nc1nccs1)c1ccccc1	6.5% (inactive)
Cc1ccc2c(N)c(C(=O)c3ccccc3)sc2n1	36.2% (inactive)
O=C(NC(Nc1nc2ccc([N+](=O)[O-])cc2s1)(C(F)(F)F)C(F)(F)F)c1ccccc1	76.9% (active)
Cc1cccc(C2=N/C(=C/c3cccs3)C(=O)O2)c1	41.4% (active)
Cc1cccc(C)c1NC(=O)Nc1ccccc1-n1ccnc1	3.36% (inactive)
CSCCC(NS(=O)(=O)/C=C/c1ccccc1)C(=O)N1CCC(C)CC1 (stereo not given)	43.1% (active)
Cc1ccc(SCCC(=O)Nc2cc(C)on2)cc1	4.66% (inactive)
CN1CCN(c2ccccc2NC(=O)COc2ccc(C3CCCCC3)cc2)CC1	40.4% (active)
O=C(CN1CCN(C(=O)c2cccc(F)c2)CC1)Nc1ccccc1F	-0.2% (inactive)
C/C(Cc1ccccc1)=N\NC(=O)CNC(=O)c1ccccc1Cl	-5.47% (inactive)
Cc1ccc(-c2ccnc3nc(Sc4ncc(C(F)(F)F)cc4Cl)nn23)cc1	42.2% (active)
O=C(CNC(=O)c1ccccc1Br)NNC(=O)c1cccs1	3.43% (inactive)
O=C(CCCN1CCc2[nH]c3ccc(F)cc3c2C1)c1ccc(F)cc1	14.8% (inactive)
Fc1ccc(/C=N/n2c(COc3ccccc3)n[nH]c2=S)cc1	40.9% (active)
COc1ccc(NC(=O)COc2ccc(C(=O)c3ccc(F)cc3)cc2)cc1S(N)(=O)=O	7.33% (inactive)
Cc1ccccc1S(=O)(=O)Cc1ccc(C(=O)NCCN2CCCCC2C)o1 (stereo not given)	-4.28% (inactive)
N#Cc1cccc(CN2CCC(=O)N([C@H](CO)c3ccccc3)CC2)c1	12.1% (inactive)
C=CCSC(CC)(CC)C(N)=O	2.57% (inactive)
O=c1c2ccccc2nnn1CSc1nc2sc3c(c2c(=O)n1CC1CCCO1)CCC3 (stereo not given)	25.8% (inactive)
COc1ccccc1N1CCN(S(=O)(=O)c2ccc3c(c2)NC(=O)CS3)CC1	12.3% (inactive)
COc1ccc(Nc2oc(-c3ccccc3Cl)nc2C#N)cc1	13.8% (inactive)
CCCCn1c(=O)c(CCC(=O)OCC(=O)Nc2ccc(C)c(Cl)c2)nc2ccccc21	-6.83% (inactive)
O=C(NCc1ccc(Cl)cc1)NCc1ccc(Cl)cc1	-12.6% (inactive)

Structure (SMILES)	inhibition
Cc1nn(-c2ncc(C(F)(F)F)cc2Cl)c(=O)n1-c1ccccc1	10.6% (inactive)
O=C(CSc1cccc[n+]1[O-])c1ccc(-c2ccccc2)cc1	42% (active)
CCN(Cc1nc2ccccc2c(=O)[nH]1)Cc1cc(=O)oc2cc(C)c(C)cc12	-2.16% (inactive)
CC1CC2=C(CC1/C=N/NC(N)=S)C(C)(C)CCC2 (stereo not given)	13.8% (inactive)
CC1=C(C)CC(C(=O)NNC(=O)c2csc3c2CCC(C(C)(C)C)C3)C(C(=O)O)C1 (stereo not given)	5.91% (inactive)
O=C(CSc1nncs1)NC1CCCc2ccccc21 (stereo not given)	-4.46% (inactive)
CCn1c(/C=C/c2ccc([N+](=O)[O-])o2)nc2ccccc2c1=O	49.9% (active)
Cc1ccc(C(C)C)c(OCc2nnc(SCC(=O)Nc3nccs3)n2C)c1	-14% (inactive)
COc1cc(NC(=O)COC(=O)c2ccc([N+](=O)[O-])s2)cc(OC)c1OC	32.6% (inactive)
Cn1c2c(c(=O)n(C)c1=O)C(c1cccc([N+](=O)[O-])c1)Nc1ccccc1O2 (stereo not given)	-3.02% (inactive)
CCCCNC(=O)C1CCC(=O)N1CCc1ccccc1 (stereo not given)	-1.71% (inactive)
Cc1oc2c(c1C(=O)N1CCOCC1)C(=O)c1ccccc1C2=O	46.1% (active)
CN(c1cccc(NC(=O)c2ccc(CN3CCc4ccccc4C3)cc2)c1)S(C)(=O)=O	-4.01% (inactive)
CC(=O)N1C(C)c2ccccc2C(C)(C)CC12CCCCC2 (stereo not given)	41.9% (active)
O=C(/C=C/c1ccc(Cl)cc1Cl)c1cccnc1	8.99% (inactive)
O=C(Nc1ccccc1F)c1ccccc1-c1ccc(C(F)(F)F)cc1	9.5% (inactive)
CCn1c(=O)c(C(=O)NCc2ccc3c(c2)OCO3)c(O)c2ccccc21	-11.9% (inactive)
Cc1cc(/C=C(/C#N)C(=O)Nc2ccc(Cl)cc2)c(C)n1-c1cccnc1	-8.09% (inactive)
CN(CC(=O)NC(=O)Nc1ccccc1F)Cc1ccccc1	2.75% (inactive)
Cc1ccc(C(=O)OCC(=O)NCc2cc(C)c(O)c(C)c2)cc1S(=O)(=O)N1CCCCC1	0.371% (inactive)
CSCCC(NC(=O)COc1ccccc1)C(=O)OCCOc1ccc(F)cc1 (stereo not given)	-0.639% (inactive)
Cn1cnnc1SCC(=O)Nc1ccc(N2CCOCC2)cc1	-21.6% (inactive)
Cc1ccc(S(=O)(=O)/N=C(/NC(=S)Nc2c(C)n(C)n(-c3ccccc3)c2=O)c2ccccc2)cc1	2.05% (inactive)
O=[N+]([O-])c1ccc2nc(-c3ccccn3)[nH]c2c1	13.4% (inactive)

Structure (SMILES)	inhibition
CCCn1nc(C(=O)NNC(=O)CCOc2ccccc2OCC)c2ccccc2c1=O	13.7% (inactive)
CN(C)C(=O)CCc1ccc2c3c([nH]c2c1)[C@]1(CCc2ccccc2)[C@@H](C(=O)N2CCCCC2)C[C@H](CC(=O)NCCC2=CCCCC2)C(=O)N1CC3	-1.38% (inactive)
CCN(C(=O)COc1ccc(C(=O)c2ccccc2)cc1)c1ccccc1	16.5% (inactive)
Cc1ccccc1C(=O)NC(=S)Nc1ccc(N2CCN(C(=O)c3ccccc3)CC2)cc1	-9.29% (inactive)
CC(=O)c1ccc(OC(=O)N2CCOCC2)cc1	9.97% (inactive)
CCOc1c(OC)cccc1C(=O)NCC1(c2ccccc2)CCCC1	27.6% (inactive)
Oc1ccc2ccc3cccc[n+]3c2c1	-22.6% (inactive)
CC(=O)c1cnc(-c2ccccc2)s1	12.3% (inactive)
O=C1OCCN1C(=O)[C@H]1[C@H](c2ccccc2)C(c2ccc(F)cc2)=NN1c1ccccc1	13.6% (inactive)
CC1(c2ccccc2)CC(C)(C)N(C(=O)c2cc([N+](=O)[O-])cc([N+](=O)[O-])c2)c2ccccc21 (stereo not given)	-3.92% (inactive)
COc1ccc(CN(C(=O)CSc2nnc(-c3ccc(OC)c(OC)c3)o2)c2ccc(F)cc2)cc1	40.5% (active)
Cc1cccc(OCc2nnc(SCc3nc4cc(C(F)(F)F)ccc4c(=O)[nH]3)o2)c1	23% (inactive)
CC(c1ccccc1)n1c(NCCCn2ccnc2)nc2c1c(=O)[nH]c(=O)n2C (stereo not given)	1.78% (inactive)
COc1ccc(OCc2cc(C(=O)N3CCCC3)no2)c2ccccc12	-11.8% (inactive)
O=C(NCCc1ccco1)c1nn(Cc2ccccc2)c(=O)c2ccccc12	2.63% (inactive)
O=C(Nc1ccc(NC(=O)c2cccs2)cn1)c1ccco1	49.1% (active)
O=C1c2ccccc2C(=O)c2c1cccc2N1CCN(C/C=C/c2ccccc2)CC1	38.5% (inactive)
COCCn1c(=O)[nH]c(=O)c2cc(C(=O)c3cc(OC)ccc3O)cnc21	-1.14% (inactive)
COc1ccccc1C(=O)Nc1nc2nc(-c3ccccc3)cc(=O)n2[nH]1	-9.51% (inactive)
O=[N+]([O-])c1ccc(C=Nc2ccc(Cl)cc2Cl)s1	71.2% (active)
Cc1c(C(=O)OC(C)C)sc(NC(=O)c2cccnc2)c1C#N	6.36% (inactive)
O=C(COC(=O)c1ccc([N+](=O)[O-])o1)NC12CC3CC(CC(C3)C1)C2	44.7% (active)
CN(C)CCCN(C(=O)c1ccc(S(=O)(=O)N2CCCc3ccccc32)cc1)c1nc2ccc(F)cc2s1	40.9% (active)
